Source: PubChem BioAssay (EPA / NIEHS)
Inconclusive results are not listed. Calls of active or inactive are those of the source. How the source made its calls, unless noted: active means hit-call score of the fitted dose curve at least 0.9, where 1 is the maximum; inactive means score below 0.9.

Experiments:
[1] = target: Retinoic acid receptor RXR-alpha (Homo sapiens) (UniProt P19793); test: ATG_RXRa_TRANS: Attagene TRANS-FACTORIAL HepG2 Assay for human Retinoid X Receptor alpha (RXRa) (AID 2283012; active means hit-call score of the fitted dose curve at least 0.9, where 1 is the maximum)
Retinoic acid receptor RXR-alpha (Homo sapiens), sequence (P19793 whole entry, looked up, the tested form may be a part): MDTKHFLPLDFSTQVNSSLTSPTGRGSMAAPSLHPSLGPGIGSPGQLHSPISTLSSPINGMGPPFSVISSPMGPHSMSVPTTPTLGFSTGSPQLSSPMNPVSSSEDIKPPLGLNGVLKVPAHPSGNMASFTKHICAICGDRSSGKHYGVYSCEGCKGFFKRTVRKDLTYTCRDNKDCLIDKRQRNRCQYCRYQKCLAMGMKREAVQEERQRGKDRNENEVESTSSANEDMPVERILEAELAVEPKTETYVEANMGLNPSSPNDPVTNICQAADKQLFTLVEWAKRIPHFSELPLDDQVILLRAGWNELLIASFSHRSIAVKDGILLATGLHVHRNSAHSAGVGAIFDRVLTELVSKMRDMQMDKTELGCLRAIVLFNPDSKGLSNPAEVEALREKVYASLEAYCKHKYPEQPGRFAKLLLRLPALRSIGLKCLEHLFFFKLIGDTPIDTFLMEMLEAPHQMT
Method in brief: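 Transient transfection of human HepG2 with multiple GAL4-UAS reporter constructs; 24 h compound exposure; total RNA isolated, reverse-transcribed, PCR-amplified, 6-FAM labelled, HpaI-cut, resolved by capillary electrophoresis. Positive-direction fit versus DMSO.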

[2] = read-out: E-selectin (Homo sapiens) (UniProt P16581); test: BSK_3C_Eselectin: BioMAP Diversity Plus: 3C Assay for Eselectin Biomarker Activity (AID 2283015); conditions: primary human endothelial cells (HUVEC); actives raise or lower the signal
Method in brief: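 Primary human umbilical vein endothelial cells (3C system) were dosed with chemical and cell-surface E-selectin measured by ELISA 24 h later. Bidirectional curve fitting used DMSO as negative control and baseline.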

[3] = read-out: Interleukin-1 alpha (IL1a), IL1A (gene 3552); test: BSK_BE3C_IL1a: BioMAP Diversity Plus: BE3C Assay for Interleukin-1 alpha (IL1a) Biomarker Activity (AID 2283016); conditions: primary human bronchial epithelial cells; actives raise or lower the signal
Method in brief: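 BE3C primary human bronchial epithelium; cpd 24 h; IL-1a by ELISA; bidirectional fit vs DMSO; parallel SRB (0.1% SRB, 10% TCA fix, 560 nm) for cytotoxicity.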

[4] = read-out: Monocyte Chemoattractant Protein-1 (MCP1), CCL2 (gene 6347); test: BSK_3C_MCP1: BioMAP Diversity Plus: 3C Assay for Monocyte Chemoattractant Protein-1 (MCP1) Biomarker Activity (AID 2283017); conditions: primary human endothelial cells (HUVEC); actives raise or lower the signal
Method in brief: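 Primary human umbilical vein endothelial cells (3C system) were exposed to test chemical for 24 h, after which MCP-1 was quantified by ELISA. Activity was fitted bidirectionally against DMSO as negative control and baseline.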

[5] = read-out: Monocyte Chemoattractant Protein-1 (MCP1), CCL2 (gene 6347); test: BSK_4H_MCP1: BioMAP Diversity Plus: 4H Assay for Monocyte Chemoattractant Protein-1 (MCP1) Biomarker Activity (AID 2283018); conditions: primary human endothelial cells (HUVEC); actives raise or lower the signal
Method in brief: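 ELISA read-out of MCP-1 from human vascular endothelial primary cells taken at 24 hours after compound exposure. Activity was fitted in both directions relative to DMSO, which served as negative control.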

[6] = read-out: Human Leukocyte Antigen - DR isotype (HLADR), HLA-DRA (gene 3122); test: BSK_3C_HLADR: BioMAP Diversity Plus: 3C Assay for Human Leukocyte Antigen - DR isotype (HLADR) Biomarker Activity (AID 2283019); conditions: primary human endothelial cells (HUVEC); actives raise or lower the signal
Method in brief: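 Primary human umbilical vein endothelial cells (3C system) were dosed with compound and cell-surface HLA-DR was quantified by ELISA at 24 h. Activity was fitted bidirectionally against DMSO as negative control and baseline.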

[7] = read-out: Interleukin-8 (IL8), CXCL8 (gene 3576); test: BSK_3C_IL8: BioMAP Diversity Plus: 3C Assay for Interleukin-8 (IL8) Biomarker Activity (AID 2283020); conditions: primary human endothelial cells (HUVEC); actives raise or lower the signal
Method in brief: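 ELISA read-out of IL-8 from human umbilical vein endothelium, measured 24 h after chemical dosing. Activity is expressed relative to DMSO negative control, with both increases and decreases fitted.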

[8] = read-out: Monokine induced gamma interferon (MIG), CXCL9 (gene 4283); test: BSK_3C_MIG: BioMAP Diversity Plus: 3C Assay for Monokine induced gamma interferon (MIG) Biomarker Activity (AID 2283021); conditions: primary human endothelial cells (HUVEC); actives raise or lower the signal
Method in brief: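 Read-out is ELISA detection of MIG on human umbilical vein endothelial cells, taken 24 h after dosing. Gain or loss of signal was scored relative to DMSO controls using bidirectional curve fitting.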

[9] = BSK_3C_SRB: Viability Assessment in the BioMAP Diversity Plus: 3C Assay (AID 2283023); conditions: primary human endothelial cells (HUVEC);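 further: fitted both ways against DMSO so a hit may be signal rise or drop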
Method in brief: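 Primary human umbilical vein endothelial cells in the 3C system were read 24 h after compound dosing. Total protein was stained with 0.1% sulforhodamine B after 10% TCA fixation and read at 560 nm, with bidirectional fitting against DMSO as baseline.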

[10] = read-out: Matrix Metallopeptidase 1 (MMP1), MMP1 (gene 4312); test: BSK_BE3C_MMP1: BioMAP Diversity Plus: BE3C Assay for Matrix Metallopeptidase 1 (MMP1) Biomarker Activity (AID 2283024); conditions: primary human bronchial epithelial cells; actives raise or lower the signal
Method in brief: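 Human bronchial epithelial cells (BE3C system) exposed to compound for 24 h; MMP1 then quantified by ELISA. Activity was fitted in both directions relative to DMSO.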

[11] = BSK_3C_Vis: BioMAP Diversity Plus: 3C Assay for Morphology Visualization (AID 2283025); conditions: primary human endothelial cells (HUVEC);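 further: fitted both ways so gain or loss versus DMSO counts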;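 on AC50: light microscopy image of cell morphology used as background control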
Method in brief: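 Chemicals were added to primary human umbilical vein endothelium, cells were incubated 24 h, and morphology was then visualized by light microscopy. Gain or loss of signal was fitted bidirectionally relative to DMSO.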

[12] = read-out: Pselectin, SELP (gene 6403); test: BSK_4H_Pselectin: BioMAP Diversity Plus: 4H Assay for Pselectin Biomarker Activity (AID 2283026); conditions: primary human endothelial cells (HUVEC); actives raise or lower the signal
Method in brief: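 ELISA read-out of P-selectin on human umbilical vein endothelium after 24 h of dosing. Values derive from bidirectional fitting relative to DMSO. Parallel SRB protein staining flagged overt cytotoxicity.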

[13] = BSK_4H_SRB: Viability Assessment in the BioMAP Diversity Plus: 4H Assay (AID 2283027); conditions: primary human endothelial cells (HUVEC);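 further: cells exposed to compound for 24 h before staining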;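 on AC50: curves fitted both ways versus DMSO so AC50 may be loss or gain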
Method in brief: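 Human umbilical vein endothelial cells, 24 h after chemical dosing; total protein measured by 0.1% sulforhodamine B staining after 10% TCA fixation, read at 560 nm. Bidirectional fitting against DMSO.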

[14] = BSK_BE3C_SRB: Viability Assessment in the BioMAP Diversity Plus: BE3C Assay (AID 2283028); conditions: primary human bronchial epithelial cells
Method in brief: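 Human primary bronchial epithelial cells were exposed to test chemicals for 24 h. Total protein in parallel cultures was then measured by staining with 0.1% sulforhodamine B after 10% TCA fixation, with absorbance read at 560 nm. Activity was fitted bidirectionally against DMSO.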

[15] = read-out: Thrombomodulin, THBD (gene 7056); test: BSK_3C_Thrombomodulin: BioMAP Diversity Plus: 3C Assay for Thrombomodulin Biomarker Activity (AID 2283029); conditions: primary human endothelial cells (HUVEC); actives raise or lower the signal
Method in brief: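 Read-out is ELISA of thrombomodulin on human umbilical vein endothelium 24 h after chemical dosing. Gain or loss of signal is scored relative to DMSO. Overt cytotoxicity is checked in parallel cultures by sulforhodamine B staining.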

[16] = read-out: Urokinase-type plasminogen activator receptor (uPAR), PLAUR (gene 5329); test: BSK_4H_uPAR: BioMAP Diversity Plus: 4H Assay for Urokinase-type plasminogen activator receptor (uPAR) Biomarker Activity (AID 2283030); conditions: primary human endothelial cells (HUVEC); actives raise or lower the signal
Method in brief: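 Primary human umbilical vein endothelial cells were exposed to chemical for 24 h before cell-surface uPAR was quantified by ELISA. Activity was fitted bidirectionally against the DMSO negative control baseline.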

[17] = read-out: Vascular endothelial growth factor receptor 2 (Homo sapiens) (UniProt P35968); test: BSK_4H_VEGFRII: BioMAP Diversity Plus: 4H Assay for Vascular endothelial growth factor receptor 2 (VEGFR2) Biomarker Activity (AID 2283031); conditions: primary human endothelial cells (HUVEC); actives raise or lower the signal
Method in brief: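 Primary human umbilical vein endothelial cells in the BioMAP 4H system were dosed with test chemical, and 24 h later VEGFRII was measured by ELISA. Activity was fitted bidirectionally against DMSO as negative control and baseline.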

[18] = target: human Retinoid X Receptor beta (RXRb), RXRB (gene 6257) (UniProt P28702); test: ATG_RXRb_TRANS: Attagene TRANS-FACTORIAL HepG2 Assay for human Retinoid X Receptor beta (RXRb) (AID 2283013; active means hit-call score of the fitted dose curve at least 0.9, where 1 is the maximum)
human Retinoid X Receptor beta (RXRb), RXRB (gene 6257), sequence (P28702 whole entry, looked up, the tested form may be a part): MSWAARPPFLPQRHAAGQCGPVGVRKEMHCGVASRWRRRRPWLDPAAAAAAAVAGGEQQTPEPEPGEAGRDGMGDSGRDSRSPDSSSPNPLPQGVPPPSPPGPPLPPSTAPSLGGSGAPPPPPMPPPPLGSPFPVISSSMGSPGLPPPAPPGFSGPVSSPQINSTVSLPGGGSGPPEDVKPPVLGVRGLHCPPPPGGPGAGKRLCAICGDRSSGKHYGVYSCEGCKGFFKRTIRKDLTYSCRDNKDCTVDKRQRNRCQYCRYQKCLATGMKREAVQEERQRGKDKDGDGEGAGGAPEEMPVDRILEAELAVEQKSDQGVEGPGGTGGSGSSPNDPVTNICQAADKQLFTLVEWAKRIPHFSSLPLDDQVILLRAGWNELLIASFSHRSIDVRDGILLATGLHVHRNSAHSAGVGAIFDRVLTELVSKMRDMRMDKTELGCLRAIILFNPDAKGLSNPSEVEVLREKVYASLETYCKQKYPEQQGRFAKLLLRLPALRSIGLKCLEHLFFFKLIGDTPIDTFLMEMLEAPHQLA
Method in brief: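 Transfect HepG2 with GAL4-UAS multi-reporter constructs (chimeric NR-Gal4, TRANS format); dose compound 24 h; isolate RNA, RT-PCR, FAM primer extension, HpaI digest; quantify by capillary electrophoresis; positive direction vs DMSO.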

[19] = target: human Thyroid Receptor alpha (THRa1), THRA (gene 7067) (UniProt P10827); test: ATG_THRa1_TRANS: Attagene TRANS-FACTORIAL HepG2 Assay for human Thyroid Receptor alpha (THRa1) (AID 2283014; active means hit-call score of the fitted dose curve at least 0.9, where 1 is the maximum)
human Thyroid Receptor alpha (THRa1), THRA (gene 7067), sequence (P10827 whole entry, looked up, the tested form may be a part): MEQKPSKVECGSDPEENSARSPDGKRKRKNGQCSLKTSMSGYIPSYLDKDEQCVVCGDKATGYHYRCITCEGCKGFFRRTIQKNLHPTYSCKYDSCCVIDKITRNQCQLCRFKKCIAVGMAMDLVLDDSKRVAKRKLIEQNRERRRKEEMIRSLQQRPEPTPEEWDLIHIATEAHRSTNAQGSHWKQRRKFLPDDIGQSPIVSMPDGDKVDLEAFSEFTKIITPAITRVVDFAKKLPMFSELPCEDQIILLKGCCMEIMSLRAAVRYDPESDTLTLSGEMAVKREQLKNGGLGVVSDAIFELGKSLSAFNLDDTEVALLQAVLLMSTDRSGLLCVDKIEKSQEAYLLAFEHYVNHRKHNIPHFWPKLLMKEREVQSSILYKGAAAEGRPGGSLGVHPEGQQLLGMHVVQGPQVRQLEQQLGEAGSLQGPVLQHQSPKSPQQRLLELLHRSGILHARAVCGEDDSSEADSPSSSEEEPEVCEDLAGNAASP
Method in brief: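 HepG2 cells transiently transfected with multiplexed GAL4-UAS reporter units for exogenous chimeric THRa1-Gal4; reporter mRNA measured 24 h after dosing by RT-PCR, 6-FAM labelling, HpaI digestion and capillary electrophoresis. Gain-of-signal fitted versus DMSO baseline.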

[20] = target: human Vitamin D Receptor (VDR), VDR (gene 7421) (UniProt P11473); test: ATG_VDR_TRANS: Attagene TRANS-FACTORIAL HepG2 Assay for human Vitamin D Receptor (VDR) (AID 2283022; active means hit-call score of the fitted dose curve at least 0.9, where 1 is the maximum)
human Vitamin D Receptor (VDR), VDR (gene 7421), sequence (P11473 whole entry, looked up, the tested form may be a part): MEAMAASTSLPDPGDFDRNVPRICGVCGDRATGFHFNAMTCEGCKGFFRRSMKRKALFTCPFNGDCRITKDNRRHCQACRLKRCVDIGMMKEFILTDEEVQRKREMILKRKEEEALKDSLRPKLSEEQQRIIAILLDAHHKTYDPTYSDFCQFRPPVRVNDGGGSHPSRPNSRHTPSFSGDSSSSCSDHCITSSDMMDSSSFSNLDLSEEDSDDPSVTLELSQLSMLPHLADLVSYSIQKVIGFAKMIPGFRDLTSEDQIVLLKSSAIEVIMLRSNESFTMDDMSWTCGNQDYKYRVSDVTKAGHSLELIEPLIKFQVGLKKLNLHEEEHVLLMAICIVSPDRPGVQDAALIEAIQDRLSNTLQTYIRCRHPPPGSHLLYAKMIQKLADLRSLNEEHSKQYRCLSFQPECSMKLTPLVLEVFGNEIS
Method in brief: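 HepG2 cells were transiently transfected with multiple GAL4-UAS reporter units, so signal reflects exogenous chimeric receptor-Gal4 activity. After 24 h compound exposure, reporter mRNA was measured by RT-PCR, fluorescent labelling and capillary electrophoresis, fitted for gain of signal versus DMSO.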

Measured: AC50

E-selectin (Homo sapiens), sequence (P16581 whole entry, looked up): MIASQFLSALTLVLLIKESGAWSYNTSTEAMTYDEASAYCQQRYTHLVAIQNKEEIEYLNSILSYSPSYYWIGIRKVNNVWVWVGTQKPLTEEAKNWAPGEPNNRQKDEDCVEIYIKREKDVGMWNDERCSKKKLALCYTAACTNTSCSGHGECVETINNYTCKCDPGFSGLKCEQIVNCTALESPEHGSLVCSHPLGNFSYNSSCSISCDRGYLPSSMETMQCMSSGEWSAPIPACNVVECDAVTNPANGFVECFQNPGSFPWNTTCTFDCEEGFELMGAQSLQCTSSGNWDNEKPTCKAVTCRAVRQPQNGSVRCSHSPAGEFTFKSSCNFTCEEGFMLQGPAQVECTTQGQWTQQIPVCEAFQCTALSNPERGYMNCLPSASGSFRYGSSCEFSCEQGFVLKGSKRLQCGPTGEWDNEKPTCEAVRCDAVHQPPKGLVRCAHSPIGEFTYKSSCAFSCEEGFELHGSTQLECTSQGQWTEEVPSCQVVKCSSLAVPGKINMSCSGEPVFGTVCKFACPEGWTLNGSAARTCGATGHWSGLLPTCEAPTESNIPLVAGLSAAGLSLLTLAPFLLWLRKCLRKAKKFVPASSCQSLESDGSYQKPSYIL

Cn1cnc2c1c(=O)[nH]c(=O)n2C
inactive: [1] | [2] | [3] | [4] | [5] | [6] | [7] | [8] | [9] | [10] | [11] | [12] | [13] | [14] | [15] | [16] | [17]

CC(=O)OC1CC(C)OC(C)O1 (stereo not given)
inactive: [1] | [18] | [2] | [3] | [4] | [5] | [6] | [7] | [9] | [10] | [11] | [12] | [13] | [14] | [15] | [17]

CC(C)c1cccc(C(C)C)c1
active: [18] 100 µM
inactive: [1] | [2] | [3] | [4] | [5] | [6] | [7] | [9] | [10] | [11] | [12] | [13] | [14] | [15] | [16] | [17]

CC(N)=O
inactive: [1] | [19] | [2] | [3] | [4] | [5] | [6] | [7] | [9] | [10] | [11] | [12] | [13] | [14] | [15] | [16] | [17]

CCCCC(CC)CO (stereo not given)
inactive: [1] | [18] | [2] | [3] | [4] | [5] | [6] | [7] | [20] | [9] | [10] | [11] | [12] | [13] | [14] | [15] | [17]

COc1ccc(OC(F)(F)F)cc1CN[C@H]1CCCN[C@H]1c1ccccc1
inactive: [1] | [18] | [3] | [5] | [7] | [20] | [10] | [12] | [14] | [17]
active: [2] 9.58 µM | [4] 20 µM | [6] 32.8 µM | [9] 15 µM | [11] 3.29 µM | [13] 14.3 µM | [15] 17.8 µM

CC(C)COC(=O)CCCCC(=O)OCC(C)C
inactive: [18] | [19] | [2] | [3] | [4] | [5] | [6] | [7] | [8] | [20] | [9] | [10] | [11] | [12] | [13] | [14] | [15] | [16] | [17]
